Among the test systems are HCT-15 colon; HT29 colon; SNB-75 CNS; SNB-19 CNS; U251 CNS; PC-3 prostate; SK-MEL-5 melanoma; UACC-62 melanoma; LOX IMVI melanoma; SK-MEL-28 melanoma.
Experiment in all cases: NCI-60 one-dose screen, 48 h (100 = growth as untreated, 0 = no growth, -100 = all killed)
Common to all, as to conditions: 10 µM

Structures are written as SMILES. About 83,000 compounds went through this panel and 20% of them were active in at least one assay; those are over-represented in the sample as a whole.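 In brief: 96-well plates, 48 h treatment, single concentration, percent growth endpoint.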 Unmarked numbers belong to inactive results. Calls of active or inactive are those of the source. The calls were made as follows: active = growth percent below 10; inactive = the rest.

With `COc1ccc(-c2cc(-c3ccc(OC)c(OC)c3)nc(SCCCC(=O)NO)n2)cc1`, the growth with HCT-15 colon was 2.78% (active); with HT29 colon, 4.72% (active); in the assay with SNB-75 CNS, -19% (active); in the assay with SNB-19 CNS, 11.2%; in the assay with U251 CNS it was -9.1% (active); with PC-3 prostate, 1.17% (active). Besides, the growth is -65.2% (active) in the assay with SK-MEL-5 melanoma, -55.2% (active) with UACC-62 melanoma, -79% (active) in the assay with LOX IMVI melanoma and 19.2% with SK-MEL-28 melanoma.
Turning to `CCOC(=O)c1cc(C(=O)c2cc(OC)c(OC)c(OC)c2)n2c1ccc1c3cccnc3ccc12`, the growth is 41.4% with HCT-15 colon; 19.5% with HT29 colon; 64.7% with SNB-75 CNS; 71.9% with SNB-19 CNS; 51% with U251 CNS; 63.9% in the assay on PC-3 prostate. For the same compound, the growth was 34.1% in the assay with SK-MEL-5 melanoma, 57.5% in the assay on UACC-62 melanoma, 46.9% with LOX IMVI melanoma and 80.2% with SK-MEL-28 melanoma.
`C=CCn1c(SCC(=O)Nc2ccc(C(=O)/C=C/c3ccc(Cl)cc3)cc2)nnc1-c1cc(-c2ccccc2)nc2ccccc12`: the growth is 8.31% (active) with HCT-15 colon; 40.9% in the assay on HT29 colon; 59.8% in the assay with SNB-75 CNS; 66.9% with SNB-19 CNS; 48.1% in the assay on U251 CNS; 70.4% in the assay on PC-3 prostate. Also, the growth was 87.1% in the assay with SK-MEL-5 melanoma, 59.9% with UACC-62 melanoma, -82.4% (active) in the assay on LOX IMVI melanoma and 99.7% with SK-MEL-28 melanoma.
For the compound `O=C(CN1CCN(C(=O)c2ccccc2)CC1)Nc1ccccc1SCc1ccccc1`, the growth was 87.3% in the assay with HCT-15 colon; 81% in the assay on HT29 colon; 75.6% in the assay with SNB-75 CNS; 90.7% with SNB-19 CNS; 90.8% with U251 CNS; 57.9% in the assay with PC-3 prostate. Also, the growth was 56.9% with SK-MEL-5 melanoma, 52% with UACC-62 melanoma, 73.9% in the assay on LOX IMVI melanoma and 98.2% in the assay with SK-MEL-28 melanoma.
As for `O=[N+]([O-])c1ccc(/C(=C/c2ccccc2)[n+]2ccccc2)cc1`, the growth was 104% in the assay on HCT-15 colon; 106% in the assay with HT29 colon; 98.7% in the assay with SNB-75 CNS; 103% in the assay with SNB-19 CNS; 94.3% with U251 CNS; 99% in the assay on PC-3 prostate. Further, the growth in the assay with SK-MEL-5 melanoma was 103%; with UACC-62 melanoma, 100%; in the assay with LOX IMVI melanoma, 105%; in the assay with SK-MEL-28 melanoma, 105%.
Turning to `CC(=O)Nc1ccc(S(=O)(=O)N/N=C(\C)c2ccc(C)cc2C)cc1`, the growth in the assay with HCT-15 colon was 100%; in the assay on HT29 colon it was 105%; with SNB-75 CNS, 77.4%; in the assay on SNB-19 CNS, 101%; with U251 CNS, 104%; in the assay on PC-3 prostate, 99.9%. For the same compound, the growth with SK-MEL-5 melanoma was 113%; in the assay on UACC-62 melanoma it was 107%; in the assay with LOX IMVI melanoma it was 106%; in the assay on SK-MEL-28 melanoma, 108%.
As to `O=C(N/N=C/c1c(Cl)cccc1Cl)c1ccccc1Nc1cccc(C(F)(F)F)c1`, the growth was 88.5% in the assay on HCT-15 colon; 103% in the assay with HT29 colon; 105% in the assay with SNB-75 CNS; 97% in the assay with SNB-19 CNS; 89.9% in the assay with U251 CNS; 89.9% in the assay with PC-3 prostate. In addition, the growth with SK-MEL-5 melanoma is 72.9%; in the assay on UACC-62 melanoma it was 87.1%; in the assay with LOX IMVI melanoma, 76.3%; in the assay on SK-MEL-28 melanoma, 99.5%.
`CC(CN(C)C)Oc1ccccc1NC1=C(Cl)C(=O)C(Nc2ccccc2OC(C)CN(C)C)=C(Cl)C1=O` (stereo not given): the growth is -79% (active) in the assay on HCT-15 colon; -70.1% (active) in the assay on HT29 colon; 35% in the assay on SNB-75 CNS; 3.85% (active) with SNB-19 CNS; -84.2% (active) in the assay with U251 CNS; 3.47% (active) in the assay with PC-3 prostate. Also, the growth in the assay with SK-MEL-5 melanoma was -95.8% (active); in the assay on UACC-62 melanoma, -84.5% (active); with LOX IMVI melanoma, -80.6% (active); in the assay on SK-MEL-28 melanoma it was -64.9% (active).
Consider `CC(=O)OC/C=C(/C)C[P+](c1ccccc1)(c1ccccc1)c1ccccc1`, for which the growth with HCT-15 colon is 73.3%; in the assay on HT29 colon it was 59.8%; in the assay with SNB-75 CNS, 76.8%; in the assay on SNB-19 CNS, 47%; in the assay with U251 CNS, 35.8%; with PC-3 prostate it was 41.3%. Also, the growth is 43.1% in the assay with SK-MEL-5 melanoma, 47.6% in the assay on UACC-62 melanoma, 55.2% with LOX IMVI melanoma and 69% in the assay with SK-MEL-28 melanoma.
Regarding `COc1ccc(C2=Cn3c(CCC(=O)c4nc5ccccc5[nH]4)nnc3SC2)cc1`, the growth in the assay on HCT-15 colon is 104%; with HT29 colon it was 58.2%; in the assay with SNB-75 CNS it was 110%; with SNB-19 CNS, 113%; with U251 CNS it was 94.1%; in the assay with PC-3 prostate, 84.2%. The growth in the assay with SK-MEL-5 melanoma was 87.7%; with UACC-62 melanoma it was 106%; with LOX IMVI melanoma it was 83.7%; with SK-MEL-28 melanoma, 111%.
Regarding `NNC(=O)Oc1c(Cl)cc(Cl)cc1[N+](=O)[O-]`, the growth in the assay on HCT-15 colon is 99.2%; in the assay on HT29 colon it was 100%; with SNB-75 CNS, 106%; with SNB-19 CNS it was 106%; in the assay on U251 CNS, 97.5%; in the assay with PC-3 prostate, 107%. Also, the growth with SK-MEL-5 melanoma was 103%; in the assay on UACC-62 melanoma, 104%; with LOX IMVI melanoma, 98%; in the assay with SK-MEL-28 melanoma it was 108%.
For `COc1cc(C(=O)/C(C)=C/c2c[nH]c3ccccc23)cc(OC)c1OC`, the growth is 9.94% (active) in the assay with HCT-15 colon; 5.62% (active) with HT29 colon; 36.3% with SNB-75 CNS; 34% in the assay on SNB-19 CNS; 18.1% in the assay with U251 CNS; 19.8% in the assay on PC-3 prostate. Moreover, the growth in the assay on SK-MEL-5 melanoma is -36.4% (active); in the assay with UACC-62 melanoma it was 40.2%; with LOX IMVI melanoma it was 17.8%; in the assay on SK-MEL-28 melanoma it was 66.2%.
Turning to `COc1ccc2c(c1)C(=O)/C(=C/c1ccc([N+](=O)[O-])o1)O2`, the growth with HCT-15 colon was -48.5% (active); in the assay on HT29 colon it was -63% (active); with SNB-75 CNS, 9.47% (active); in the assay on SNB-19 CNS, 19.9%; with U251 CNS, -55.1% (active); in the assay on PC-3 prostate, 58.9%. In addition, the growth is -91.3% (active) in the assay on SK-MEL-5 melanoma, -89% (active) with UACC-62 melanoma, -77.4% (active) in the assay on LOX IMVI melanoma and -71.1% (active) in the assay on SK-MEL-28 melanoma.
Turning to `CC(=O)C1CCC2C3CC=C4CC(SC(=N)N)CCC4(C)C3CCC12C` (stereo not given), the growth in the assay with HCT-15 colon is 16.3%; in the assay on HT29 colon, 11%; in the assay on SNB-75 CNS it was 55.4%; with SNB-19 CNS it was 64.2%; in the assay with U251 CNS, 30.5%; in the assay on PC-3 prostate, 33%. Moreover, the growth in the assay with SK-MEL-5 melanoma is 15.6%; in the assay on UACC-62 melanoma it was 64.4%; in the assay on LOX IMVI melanoma, -56% (active); in the assay with SK-MEL-28 melanoma, 61.5%.
Take `CN(C)CCCSc1ccccc1NC1=C(Cl)C(=O)C(Nc2ccccc2SCCCN(C)C)=C(Cl)C1=O`: the growth in the assay with HCT-15 colon is 72.1%; with HT29 colon, 22.7%; in the assay on SNB-75 CNS it was 105%; in the assay with SNB-19 CNS, 90.6%; in the assay with U251 CNS it was 23%; with PC-3 prostate, 42.8%. Besides, the growth is 91.1% in the assay on SK-MEL-5 melanoma, 60.7% in the assay with UACC-62 melanoma, -81.7% (active) with LOX IMVI melanoma and 104% with SK-MEL-28 melanoma.
Take `COc1ccc2nc3cc(Cl)ccc3c(Nc3cc(CN4CCCC4)c(O)c(CN4CCCC4)c3)c2n1`: the growth was 5.6% (active) in the assay on HCT-15 colon; 1.23% (active) with HT29 colon; -64.4% (active) in the assay with SNB-75 CNS; 14.5% with SNB-19 CNS; 10.4% with U251 CNS; 6.93% (active) in the assay with PC-3 prostate. Also, the growth with SK-MEL-5 melanoma is -96.1% (active); in the assay with UACC-62 melanoma it was -23.4% (active); in the assay with LOX IMVI melanoma it was -8.24% (active); with SK-MEL-28 melanoma it was -21.8% (active).
In the case of `O=C(Nc1cc(Cl)cc2c1-c1ccc(Cl)cc1C2O)C(Cl)Cl` (stereo not given), the growth is 82.5% in the assay on HCT-15 colon; 84.9% in the assay with HT29 colon; 65.9% in the assay on SNB-75 CNS; 70% with SNB-19 CNS; 78.4% in the assay on U251 CNS; 67.7% in the assay with PC-3 prostate. Moreover, the growth with SK-MEL-5 melanoma was 41.5%; in the assay with UACC-62 melanoma it was 60.3%; with LOX IMVI melanoma, 76.2%; in the assay on SK-MEL-28 melanoma, 84.6%.
With `CCN(CC)CCOc1cccc2c1C(=O)c1ccccc1C2=O`, the growth was 94.6% in the assay with HCT-15 colon; 80.6% in the assay with HT29 colon; 86.4% with SNB-75 CNS; 92.1% in the assay on SNB-19 CNS; 93.4% in the assay on U251 CNS; 83.5% in the assay on PC-3 prostate. Also, the growth with SK-MEL-5 melanoma is 93.7%; in the assay with UACC-62 melanoma, 95.2%; with LOX IMVI melanoma it was 84.1%; in the assay with SK-MEL-28 melanoma it was 111%.
Take `CN(C)CCCOc1ccc(NC2=C(Cl)C(=O)C(Nc3ccc(OCCCN(C)C)cc3)=C(Cl)C2=O)cc1`: the growth was -82% (active) in the assay with HCT-15 colon; -54.1% (active) in the assay on HT29 colon; -77.9% (active) in the assay with SNB-75 CNS; -48.6% (active) in the assay with SNB-19 CNS; -91.2% (active) with U251 CNS; -7.37% (active) in the assay with PC-3 prostate. Also, the growth in the assay with SK-MEL-5 melanoma is -96.6% (active); in the assay with UACC-62 melanoma, -74.9% (active); with LOX IMVI melanoma it was -80.5% (active); with SK-MEL-28 melanoma it was 39.4%.
Regarding `NS(=O)(=O)c1ccc(N2N=C(c3ccccc3)CCC2=O)cc1`, the growth is 109% with HCT-15 colon; 98.6% in the assay on HT29 colon; 108% with SNB-75 CNS; 94.7% with SNB-19 CNS; 104% in the assay on U251 CNS; 105% with PC-3 prostate. Besides, the growth in the assay on SK-MEL-5 melanoma is 105%; in the assay on UACC-62 melanoma, 106%; in the assay with LOX IMVI melanoma, 108%; in the assay on SK-MEL-28 melanoma, 120%.
As to `C[C@H]1[C@H](OC(=O)CCC(=O)O)O[C@@H]2O[C@]3(C)CC[C@H]4[C@H](C)CC[C@@H]1[C@@]24OO3`, the growth with HCT-15 colon is 16.7%; in the assay on HT29 colon it was 23.8%; in the assay with SNB-75 CNS it was 61.8%; in the assay with SNB-19 CNS it was 57.9%; with U251 CNS, 36.5%; in the assay on PC-3 prostate, 25%. The growth in the assay on SK-MEL-5 melanoma is 28%; in the assay with UACC-62 melanoma it was 36.4%; in the assay with LOX IMVI melanoma, -49.5% (active); in the assay on SK-MEL-28 melanoma it was 70.5%.
As for `Clc1nc2ccc(Br)cc2cc1-c1nc2ccccc2[nH]1`, the growth in the assay on HCT-15 colon was 92.3%; with HT29 colon it was 106%; in the assay on SNB-75 CNS, 42.4%; with SNB-19 CNS, 91%; with U251 CNS it was 81%; in the assay with PC-3 prostate it was 39.6%. The growth with SK-MEL-5 melanoma was 84.7%; with UACC-62 melanoma, 90.9%; with LOX IMVI melanoma, 69.5%; in the assay on SK-MEL-28 melanoma, 105%.

Source of the values: PubChem BioAssay (NCI).
